# Screening data from PubChem.
# Rows were chosen to be rich in hits. Some 28% of all compounds tested hit in one or more screens of this group.
# CYP2C9 inhib: inhibitors of human CYP2C9 | P11712 | CYP2C9 Supersomes, luciferin-H conversion, luminescence | inhibition, % at 5 µM | 96,000 tested, 20% active;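 active = blocking of liver enzyme CYP2C9 beyond about 50% at 5 µM, limit read from the data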
# CYP2C19 act: increases human CYP2C19 enzyme activity; activation factor at 5 µM; P33261; 96,000 tested, under 10 active; recombinant CYP2C19, luciferin-H EGE luminescence; hits give high values; 0 = fully inhibited enzyme, 1 = untreated enzyme;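 active = activation factor of at least 2 at 5 µM in the primary screen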;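 note: 0 = wells with 2.5 mM tranylcypromine and 1 = vehicle-only wells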
# CYP2C19 inh: blocks human cytochrome P450 2C19; P33261; CYP2C19 Supersomes, luciferin-H EGE luminescence, 30 min; inhibition, % at 5 µM; 96,000 tested, 21% active;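 active = CYP2C19 inhibition above a set limit at 5 µM in the primary screen, cut at about 50% in these data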;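 note: plate controls were negative control wells for no effect and 2.5 mM tranylcypromine positive control for full effect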
# D1 mod: allosteric modulators of human D1 dopamine receptor | P21728 | HEK293 D1, CRE-luciferase, dopamine EC30 potentiation; actives deviate in either direction | B-score at 10 µM | 58,000 tested, 5.9% active;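 active = luminescence count or its row- and column-corrected plate score outside the 99.7% band of the plate's sample wells, on either side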
# Target sequence (P21728 whole entry, looked up): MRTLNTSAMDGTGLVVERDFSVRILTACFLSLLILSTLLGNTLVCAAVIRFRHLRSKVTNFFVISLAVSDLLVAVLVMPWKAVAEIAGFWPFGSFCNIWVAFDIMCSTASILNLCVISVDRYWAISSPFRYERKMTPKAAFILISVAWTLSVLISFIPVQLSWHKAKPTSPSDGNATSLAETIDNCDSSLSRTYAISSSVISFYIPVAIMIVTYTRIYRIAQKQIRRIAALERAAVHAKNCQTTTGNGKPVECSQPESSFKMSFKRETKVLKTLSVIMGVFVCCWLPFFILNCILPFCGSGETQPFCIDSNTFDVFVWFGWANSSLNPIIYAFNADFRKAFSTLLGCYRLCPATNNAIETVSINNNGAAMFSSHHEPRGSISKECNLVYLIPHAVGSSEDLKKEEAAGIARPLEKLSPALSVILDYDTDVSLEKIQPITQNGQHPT
# CYP2C9 act: activators of human CYP2C9. P11712. recombinant CYP2C9, luciferin-H conversion, luminescence; hits give high values; factor 1 = untreated enzyme, 0 = blocked. activation factor at 5 µM. 96,000 tested, 1.4% active. AID 1024;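 active = activation factor of 2 or more for CYP2C9 at a 5 µM dose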;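 note: 0 = sulfaphenazole-blocked wells and 1 = vehicle-only wells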
# DAT uptake mod: human DAT dopamine uptake with cocaine, either direction; LLC-PK1 hDAT cells, [14C]-dopamine uptake with cocaine IC80; actives deviate in either direction; B-score at 10 µM; 110,000 tested, 1.3% active; AID 449768;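 active = Z score or B-score, a plate-position-corrected score, falls beyond the plate's 99.7% confidence bounds, in either direction; inactive = both scores lie inside the 99.7% bounds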;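 note: scored against the spread of the other compound wells on the same plate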
# * = called active by the depositor; . = no result given.
SMILES,CYP2C9 inhib,CYP2C19 act,CYP2C19 inh,D1 mod,CYP2C9 act,DAT uptake mod
CC(=O)N1CCN(Cc2nc3cc(NC(=O)c4ccccc4C)ccc3n2C)CC1,3.1,0.9,6.9,.,1,-0.405
O=C(OC(C(=O)NC1CCCC1)c1ccncc1)C1=Cc2ccccc2OC1 (stereo not given),73.5*,0.1,89.1*,.,0.3,-0.172
COc1cccc(-c2nnc(SCC(=O)Nc3ccc4c(c3)OCCO4)n2Cc2ccco2)c1,58.5*,0.6,39.7,0.288,0.4,-0.449
O=S(=O)(Cc1ccccc1)N1CCCCCC1,-4.7,0.3,66.0*,-0.248,1,-0.263
COc1ccc(N(CC(=O)Nc2cccc(SC)c2)S(C)(=O)=O)cc1,88.7*,0.1,94.1*,-0.088,0.1,0.0145
O=C1/C(=C/Nc2ccc3c(c2)OCO3)CCc2ccccc21,48.1,0.6,44.5,-6.15*,0.5,-0.00773
CCC1(CC)C(=O)N(C)C(=O)NC1=NCc1ccccc1,14.8,0.9,11.5,-0.937,0.9,-0.48
Cc1onc(-c2ccccc2)c1C(=O)N/N=C(\N)COc1ccc(Cl)cc1,74.1*,0.3,69.4*,.,0.3,0.0163
CC(=O)N1CCN(C2c3cccc4cccc(c34)C2NS(=O)(=O)c2ccccc2)CC1 (stereo not given),68.0*,0.3,73.9*,0.416,0.3,0.313
Cn1c(=O)c2c(nc(NCc3ccc4c(c3)OCO4)n2Cc2ccc(F)cc2)n(C)c1=O,22.9,0.7,26.4,.,0.8,-1.04
Cc1cc(C(=O)COC(=O)CCc2nc3ccccc3s2)c(C)n1C,-85.7,0.9,14.7,.,1.9,-0.0366
COc1ccc(-c2noc(-c3ccccc3C(=O)NCc3ccco3)n2)cc1OC,20.9,0.7,31.2,-0.855,0.8,0.983
COc1ccc(Cl)cc1NC(=O)c1ocnc1C,-164.3,0.9,5.8,0.989,2.6*,0.0908
CCOC(=O)CSc1cc(=O)n(C)c2cc(Cl)ccc12,50.6*,0.4,63.6*,-0.115,0.5,.
CCOc1ccc(C(C)C)cc1S(=O)(=O)Nc1ccc(Cl)cn1,33.6,0.9,13.8,0.874,0.7,0.0232
O=C(c1cccc(F)c1)N1CCN(S(=O)(=O)c2ccccc2)CC1,-1.2,0.2,75.5*,0.435,1,0.419
CCNC(=O)Nn1c(-c2ccccc2)nc2ccccc2c1=O,-7.2,1.1,-14.4,.,1.1,-0.0958
CCCn1nnc(NC(=O)C(C)Oc2ccc(Cl)cc2Cl)n1 (stereo not given),20.8,0.7,26.0,1.19,0.8,-0.459
CCc1cccc2c(C(=O)Cn3nnc(-c4ccc(OC)c(OC)c4)n3)c[nH]c12,62.2*,0.3,71.3*,.,0.4,.
COc1cc(C2C(C#N)=C(N)OC3=C2C(=O)CCC3)c([N+](=O)[O-])cc1OC (stereo not given),-0.5,1.1,-12.0,.,1,-0.0102
CCO[C@H]1OC(C(=O)O)=C[C@@H](C)[C@@H]1CCCO,.,.,.,.,.,-0.461
CC(C)(C)C1CCc2c(sc(NC(=O)c3cc(C4CC4)on3)c2C#N)C1 (stereo not given),72.7*,0.9,9.0,0.365,0.3,-1.27
COc1ccc(C(=O)N2c3ccc(F)cc3CCC2C)cc1OC (stereo not given),1.9,1,-2.4,1.11,1,-0.396
Cc1ccc2c(c1)c(C)cc(=O)n2CCC(=O)O,-15.8,0.9,5.8,1.08,1.2,0.277
CC1CCCCC1N1CN=C(Nc2nc3ccccc3s2)NC1 (stereo not given),-12.5,1,4.6,.,1.1,-0.256
SMILES,CYP2C9 inhib,CYP2C19 act,CYP2C19 inh,D1 mod,CYP2C9 act,DAT uptake mod
COc1cccc(C(=O)/C=C/Nc2cccc(O)c2)c1,28.1,0.1,91.3*,.,0.7,-0.303
C=CCn1c(SCC(=O)Nc2sccc2C(N)=O)nc2sc(C)c(C)c2c1=O,.,.,.,-0.533,.,-0.576
CC(=O)NC1C(=O)N(C)c2ccc(Br)cc21 (stereo not given),-1.2,1.1,-5.4,.,1,0.411
CCC(C)NC(=O)c1ccccc1NC(=O)c1ccc(CSc2ccc(C)cc2)cc1 (stereo not given),23.5,1.1,-5.0,.,0.8,0.0294
O=C(CC1NC2CCCCC2NC1=O)Nc1cccc(C(F)(F)F)c1 (stereo not given),-18.9,1.2,-16.2,-0.0529,1.2,-0.216
CCOC(=O)CNC(=O)C(CC(C)C)NC(=O)C1CCCCC1 (stereo not given),-11.8,1,2.3,.,1.1,-0.0216
